Measured values published in PubChem BioAssay (NCATS).
Results filed as inconclusive are left out. Activity calls are given as the source filed them. Calls follow the shape of the dose curve; as a rule, active = well fitted cell-killing curve with a large enough effect; inconclusive = small, poorly fitted or top-dose-only effect, or effect the other way; inactive = flat fitted curve, though single readings scatter.

What was measured:
Test in all cases: Primary qHTS to identify gynecologic anti-cancer compounds using libraries of approved drugs and bioactive compounds (AID 1345084); also: nearly all actives have a fitted effect of over 55% in size
C33A = conditions: Gynecologic cancer cell panel viability, ATPlite luminescence, 48 h; series mostly up to 57.5 µM
Procedure, shortened: (§1)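 ATP-based viability (ATPlite), 1,000 cells/well, 16 h pre-incubation, 48 h compound at 37 C, 5% CO2, 15 min RT before read.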

CAOV3 = conditions: Gynecologic cancer cell panel viability, ATPlite luminescence, 48 h; series mostly up to 57.5 µM
Procedure, shortened: as §1

CASKI = conditions: Gynecologic cancer cell panel viability, ATPlite luminescence, 48 h; series mostly up to 57.5 µM
Procedure, shortened: as §1

Es-2 = conditions: Gynecologic cancer cell panel viability, ATPlite luminescence, 48 h; series mostly up to 57.5 µM
Procedure, shortened: as §1

HeLa = conditions: Gynecologic cancer cell panel viability, ATPlite luminescence, 48 h; series mostly up to 57.5 µM
Procedure, shortened: as §1

Hek293T = conditions: Gynecologic cancer cell panel viability, ATPlite luminescence, 48 h, control line for the selectivity index; series mostly up to 57.5 µM
Procedure, shortened: as §1
% is scaled to controls: 0 for no effect and ±100 for the full control effect.

C=C1CCC2C(C)(C)C(O)CCC2(C)C1CCC(C)CCOC(C)=O (configuration not stated)
inactive: Potency (C33A) | Potency (CAOV3) | Potency (CASKI) | Potency (Es-2) | Potency (HeLa) | Potency (Hek293T)

C=CC1C(OC2OC(CO)C(O)C(O)C2O)OC=C(C(=O)OC)C1CC(=O)OCC1C(C)C(O)CC1C(CO)COC(=O)CC1C(C(=O)O)=COC(OC2OC(CO)C(O)C(O)C2O)/C1=C\C (configuration not stated)
inactive: activity change, negative = cytotoxicity (C33A) 0.0118% [at 11.6 µM] | activity change, negative = cytotoxicity (CAOV3) 12.7% [at 11.6 µM] | activity change, negative = cytotoxicity (CASKI) 1.02% [at 11.6 µM] | activity change, negative = cytotoxicity (Es-2) -2.47% [at 11.6 µM] | activity change, negative = cytotoxicity (HeLa) 2.07% [at 11.6 µM] | activity change, negative = cytotoxicity (Hek293T) 1.07% [at 11.6 µM]

C[C@@H]1C[C@@H](O)[C@@]23CO[C@@H](O)[C@@H]2CCC[C@@H]3[C@@]12C[C@@H](c1ccoc1)OC2=O
inactive: Potency (C33A) | Potency (CAOV3) | Potency (CASKI) | Potency (Es-2) | Potency (HeLa) | Potency (Hek293T)

CC1CCC23COC(=O)C2=CC(O)CC3C1(C)CCC1=CC(O)OC1=O (configuration not stated)
inactive: Potency (C33A) | Potency (CAOV3) | Potency (CASKI) | Potency (Es-2) | Potency (HeLa) | Potency (Hek293T)

CC(=O)OC1C(c2ccccc2)CCC(c2ccccc2)C1OC(C)=O (configuration not stated)
inactive: Potency (C33A) | Potency (CAOV3) | Potency (CASKI) | Potency (Es-2) | Potency (HeLa) | Potency (Hek293T)

Nc1ncnc2c([C@@H]3N[C@H](CO)[C@@H](O)[C@H]3O)c[nH]c12
inactive: Potency (C33A) | Potency (CAOV3) | Potency (CASKI) | Potency (Es-2) | Potency (HeLa) | Potency (Hek293T)

Cc1oc2ccccc2c1CNC(=O)NCc1cccs1
inactive: Potency (C33A) | Potency (CAOV3) | Potency (CASKI) | Potency (Es-2) | Potency (HeLa) | Potency (Hek293T)
